The values below come from PubChem BioAssay (Tox21).

Experiment [1] addresses Thyrotropin-releasing hormone receptor (Homo sapiens) (UniProt P34981). Nature of the experiment: qHTS assay to identify small molecule agonists of the thyrotropin-releasing hormone receptor (TRHR) signaling pathway (AID 1346891; calls by dose curve; further: series mostly up to about 58 µM). Put shortly: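 HEK293 cells expressing TRHR plated 18 h at 37 C/5% CO2, calcium dye-loaded 2 h at 37 C, then compound added (agonist mode); kinetic calcium fluorescence read 3 min at 1 s intervals; 15 concentrations in triplicate.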

Experiment [2] can be described thus: Human pregnane X receptor (PXR) small molecule agonists, qHTS cell viability counter screen (AID 1346977). Further: nearly all actives have a fitted effect of over 50% in size. Further: potency means the concentration at half of the fitted maximal effect. Put shortly: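 PXR-Luc HepG2 cells (2,000/well, 5% charcoal-stripped FBS) preincubated 5 hr, then exposed to compounds 24 hr at 37 C. Viability read in the same wells by CellTiter-Fluor fluorescence, reagent added at 23 hr, 1 hr incubation.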
Experiment [3] is described as follows: Caspase-3/7 induction in HepG2 cells by small molecules, qHTS assay (AID 1346978). Further: nearly all actives have a fitted effect of over 15% in size. Further: potency means the concentration at half of the fitted maximal effect. Put shortly:
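Wild-type HepG2 cells (2,000/well) were settled 5 h at 37 C, 5% CO2, then exposed to compounds in DMSO for 17 h. Caspase-3/7 activity was read by luminescence 30 min after adding Caspase-Glo 3/7 reagent at room temperature.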

The nature of experiment [4]: Caspase-3/7 induction in CHO-K1 cells by small molecules, qHTS cell viability counter screen (AID 1346979). Further: nearly all actives have a fitted effect of over 35% in size. Further: potency means the concentration at half of the fitted maximal effect. Put shortly: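 Wild-type CHO-K1 cells (1,500/well) treated with compound after 5 h plating; after 16 h at 37C, viability read as CellTiter-Fluor fluorescence following 1 h reagent incubation, in the same wells as the caspase read.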
The nature of experiment [5]: Caspase-3/7 induction in CHO-K1 cells by small molecules, qHTS assay (AID 1346980). Further: nearly all actives have a fitted effect of over 15% in size. A digest of the protocol:
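Wild-type cells were seeded at 1,500 per well and settled 5 hr at 37 C, 5% CO2, then exposed to DMSO-dissolved compounds for 17 hr. Caspase-Glo 3/7 reagent was added, and luminescence was read after 30min at room temperature.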

Experiment [6] in a line: Caspase-3/7 induction in HepG2 cells by small molecules, qHTS cell viability counter screen (AID 1346981). Further: nearly all actives have a fitted effect of over 30% in size. Further: potency means the concentration at half of the fitted maximal effect. Put shortly: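 CellTiter-Fluor fluorescence measured viability in the same wells used for Caspase-Glo 3/7. HepG2 (wild type) at 2,000 cells/well were pre-incubated 5 hr, dosed, and given reagent at 16 hr, with 1 hr further at 37C.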
For experiment [7], the target named is Nuclear receptor subfamily 1 group I member 2 (Homo sapiens) (UniProt O75469). Nature of the experiment: Human pregnane X receptor (PXR) small molecule agonists, qHTS assay (AID 1346982). Further: nearly all actives have a fitted effect of over 35% in size. Further: potency means the concentration at half of the fitted maximal effect. Put shortly: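 Agonist mode: luminescence from ONE-Glo after 24 h compound exposure at 37C in HepG2 cells carrying hPXR-responsive CYP3A4 luciferase, plated in charcoal-stripped serum medium 5 h beforehand.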
Chain of Nuclear receptor subfamily 1 group I member 2 (Homo sapiens) (O75469 whole entry, looked up): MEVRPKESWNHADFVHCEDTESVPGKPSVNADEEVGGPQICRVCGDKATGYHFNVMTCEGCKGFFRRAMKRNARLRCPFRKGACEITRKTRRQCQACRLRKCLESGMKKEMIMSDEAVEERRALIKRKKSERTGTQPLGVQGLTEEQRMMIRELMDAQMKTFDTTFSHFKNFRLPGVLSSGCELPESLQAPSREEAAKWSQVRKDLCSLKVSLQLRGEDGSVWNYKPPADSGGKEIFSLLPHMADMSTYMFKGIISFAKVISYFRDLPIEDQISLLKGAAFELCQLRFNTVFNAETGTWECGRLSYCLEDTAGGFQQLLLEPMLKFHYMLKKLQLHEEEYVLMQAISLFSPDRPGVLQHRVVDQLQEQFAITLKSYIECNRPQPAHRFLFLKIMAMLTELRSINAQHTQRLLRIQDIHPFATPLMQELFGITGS

Experiment [8] deals with Cytochrome P450 2D6 (Homo sapiens) (UniProt P10635). Nature of the experiment: Cytochrome P450 Family 2 Subfamily D Member 6 (CYP2D6) small molecule antagonists: luciferase reporter qHTS assay (AID 1671196). Further: nearly all actives have a fitted effect of over 50% in size. Further: potency means the concentration at half of the fitted maximal effect. Put shortly:
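CYP2D6 activity was followed as luminescence from its luciferin product after a 1 h NADPH-driven reaction at room temperature. Enzyme-substrate mix and compound were pre-incubated for 10 min, and the signal was read 20 min after adding detection reagent.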

The target of experiment [9] is Cytochrome P450 2C19 (Homo sapiens) (UniProt P33261). The experiment in a line: Cytochrome P450 Family 2 Subfamily C Member 19 (CYP2C19) small molecule antagonists: luciferase reporter qHTS assay (AID 1671197). Further: nearly all actives have a fitted effect of over 65% in size. Further: potency means the concentration at half of the fitted maximal effect. Put shortly:
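Light output is proportional to CYP2C19 activity: proluciferin substrate is converted to luciferin, then detected by a luciferin detection reagent that also stops the 1 h, 37C NADPH-driven reaction. Ketoconazole serves as positive control.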

The target of experiment [10] is Cytochrome P450 2C9 (Homo sapiens) (UniProt P11712). Nature of the experiment: Cytochrome P450 Family 2 Subfamily C Member 9 (CYP2C9) small molecule antagonists: luciferase reporter qHTS assay (AID 1671198). Further: nearly all actives have a fitted effect of over 50% in size. Further: potency means the concentration at half of the fitted maximal effect. Put shortly: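 CYP2C9 activity was measured with a P450-Glo proluciferin substrate. Enzyme–substrate mix was held with compound for 10 min at room temperature, then NADPH regeneration solution was added for 1 h at 37C. Luciferin product was read as luminescence.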
Chain of Cytochrome P450 2C9 (Homo sapiens) (P11712 whole entry, looked up): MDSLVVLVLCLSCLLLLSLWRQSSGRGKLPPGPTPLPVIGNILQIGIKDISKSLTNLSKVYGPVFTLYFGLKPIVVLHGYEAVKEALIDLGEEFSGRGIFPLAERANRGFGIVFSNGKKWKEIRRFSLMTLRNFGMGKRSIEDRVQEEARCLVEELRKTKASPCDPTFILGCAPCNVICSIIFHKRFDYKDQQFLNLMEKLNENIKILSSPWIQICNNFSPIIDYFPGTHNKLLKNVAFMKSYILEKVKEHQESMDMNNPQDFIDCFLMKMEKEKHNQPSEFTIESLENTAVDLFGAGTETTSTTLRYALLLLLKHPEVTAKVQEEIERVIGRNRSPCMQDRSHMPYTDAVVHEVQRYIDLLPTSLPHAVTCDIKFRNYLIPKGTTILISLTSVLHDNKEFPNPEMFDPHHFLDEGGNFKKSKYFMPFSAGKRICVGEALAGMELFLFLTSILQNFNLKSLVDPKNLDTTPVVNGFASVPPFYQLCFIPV

The target in experiment [11] is Cytochrome P450 1A2 (Homo sapiens) (UniProt P05177). The experiment in a line: Cytochrome P450 Family 1 Subfamily A Member 2 (CYP1A2) small molecule antagonists: luciferase reporter qHTS assay (AID 1671199). Further: nearly all actives have a fitted effect of over 50% in size. Further: potency means the concentration at half of the fitted maximal effect. A digest of the protocol:
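Luminescence from luciferin formed by CYP1A2 from a proluciferin substrate, read 20 min after detection reagent. Compound was pre-incubated 10 min with enzyme-substrate, and reaction started with NADPH regeneration solution for 1 h at room temperature; furafylline control.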

Experiment [12] addresses Voltage-gated inwardly rectifying potassium channel KCNH2 (Homo sapiens) (UniProt Q12809). The experiment in a line: Human Ether-a-go-go-Related Gene (hERG) channel small molecule antagonists: fluorescence cell-based qHTS assay (AID 1671200). Put shortly: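 hERG-U2OS cells plated overnight at 37 C, loaded with FluxOR II dye 1 h at RT in dark; after 10 min, thallium stimulus added. Fluorescence (480/540 nm) read kinetically for 2 min at 1 s intervals.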

Experiment [13] has as its target Cytochrome P450 3A4 (Homo sapiens) (UniProt P08684). The experiment in a line: Cytochrome P450 Family 3 Subfamily A Member 4 (CYP3A4) small molecule antagonists: luciferase reporter qHTS assay (AID 1671201). Put shortly:
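P450-Glo CYP3A4 luminescent assay: compounds preincubated 10 min at room temperature with enzyme and proluciferin substrate, NADPH regeneration added, 1 h room-temperature reaction, stopped with luciferin detection reagent; luminescence read after 20 min. Ketoconazole positive control.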

Experiment [14] addresses Nuclear receptor subfamily 1 group I member 2 (Rattus norvegicus) (UniProt Q9R1A7). Nature of the experiment: Rat pregnane X receptor (rPXR) activation by small molecules, qHTS assay (AID 1346983). Further: nearly all actives have a fitted effect of over 20% in size. The settings on record: rPXR luciferase reporter cells, One-Glo luminescence, 24 h; stronger effect = higher value. A digest of the protocol:
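Cell-based rPXR luciferase reporter assay, 2,000 cells per well, rested 5hr at 37 C before compound addition in DMSO, then 24 hr at 37 C. One-Glo reagent was added and luminescence read after 30 min at room temperature.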

Experiment [15] concerns the target Nuclear receptor subfamily 1 group I member 2 (Homo sapiens) (UniProt O75469). Nature of the experiment: CYP3A4 induction through human pregnane X receptor (PXR) by small molecules, qHTS assay (AID 1346984). Further: nearly all actives have a fitted effect of over 40% in size. Put shortly:
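Read-out is luminescence after One-Glo addition, following a 3 hr, 37C incubation with Luciferin-IPA CYP3A4 substrate (3uM final). Before that, compounds were on DPX-2 cells (HepG2 co-transfected with PXR element plus CYP3A4-promoter luciferase) for 24 hr at 37C.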

The target is the same in experiment [16]. Nature of the experiment: Human pregnane X receptor (PXR) activation by small molecules, qHTS assay (AID 1346985). Further: nearly all actives have a fitted effect of over 40% in size. Put shortly: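 DPX-2 cells (HepG2 co-transfected with a PXR response element and a CYP3A4-promoter luciferase construct) were seeded at 2,000 per well, rested 5 hr at 37C, then exposed to DMSO-dissolved compounds for 24 hr. Activation was read as luciferase luminescence.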

Several values for one entry are separate records, joined by “and”; a condition that tells them apart may be missing. Equal values may be shown once. Inconclusive results are not listed. Some compounds were tested as several samples or in several runs, with calls that do not always agree. Activity calls are given as the source filed them. Unless noted, the call rests on the fitted dose curve; in most records, active means well fitted curve in the direction sought with a large enough effect in the repeat runs; inconclusive means weak or mixed curves; inactive means no such curve, though single readings can be large; an effect the other way counts as inactive or inconclusive.
On the % scale 0 is the no-effect control and ±100 the full control effect.

Chain of Voltage-gated inwardly rectifying potassium channel KCNH2 (Homo sapiens) (Q12809 whole entry, looked up): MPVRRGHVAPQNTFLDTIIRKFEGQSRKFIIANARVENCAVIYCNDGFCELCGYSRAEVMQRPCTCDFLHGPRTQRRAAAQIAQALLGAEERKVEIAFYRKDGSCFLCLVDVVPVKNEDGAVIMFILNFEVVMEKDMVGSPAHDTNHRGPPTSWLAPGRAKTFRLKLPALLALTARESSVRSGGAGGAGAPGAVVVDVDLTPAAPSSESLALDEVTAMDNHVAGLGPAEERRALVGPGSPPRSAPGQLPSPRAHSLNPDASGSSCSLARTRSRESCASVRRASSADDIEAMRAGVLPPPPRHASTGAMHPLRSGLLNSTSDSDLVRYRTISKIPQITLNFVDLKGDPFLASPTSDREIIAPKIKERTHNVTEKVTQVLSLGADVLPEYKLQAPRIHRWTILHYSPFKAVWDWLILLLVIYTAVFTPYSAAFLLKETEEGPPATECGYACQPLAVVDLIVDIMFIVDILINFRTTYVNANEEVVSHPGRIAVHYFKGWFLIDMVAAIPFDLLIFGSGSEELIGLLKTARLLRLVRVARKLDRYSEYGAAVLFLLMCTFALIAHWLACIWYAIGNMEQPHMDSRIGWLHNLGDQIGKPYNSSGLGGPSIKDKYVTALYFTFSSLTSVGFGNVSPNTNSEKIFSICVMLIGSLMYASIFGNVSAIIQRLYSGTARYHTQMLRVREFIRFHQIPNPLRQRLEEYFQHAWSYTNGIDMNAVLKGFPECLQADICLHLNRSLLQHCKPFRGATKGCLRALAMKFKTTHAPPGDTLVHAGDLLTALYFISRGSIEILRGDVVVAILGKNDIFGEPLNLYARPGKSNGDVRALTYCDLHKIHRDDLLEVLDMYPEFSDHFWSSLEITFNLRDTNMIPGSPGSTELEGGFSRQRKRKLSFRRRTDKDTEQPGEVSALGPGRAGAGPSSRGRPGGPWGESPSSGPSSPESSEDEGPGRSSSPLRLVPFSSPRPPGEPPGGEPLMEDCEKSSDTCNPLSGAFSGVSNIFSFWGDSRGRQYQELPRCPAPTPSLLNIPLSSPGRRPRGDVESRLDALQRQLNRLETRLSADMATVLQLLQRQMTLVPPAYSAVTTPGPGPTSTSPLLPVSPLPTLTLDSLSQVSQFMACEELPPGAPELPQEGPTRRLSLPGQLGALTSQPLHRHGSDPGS
Chain of Cytochrome P450 2C19 (Homo sapiens) (P33261 whole entry, looked up): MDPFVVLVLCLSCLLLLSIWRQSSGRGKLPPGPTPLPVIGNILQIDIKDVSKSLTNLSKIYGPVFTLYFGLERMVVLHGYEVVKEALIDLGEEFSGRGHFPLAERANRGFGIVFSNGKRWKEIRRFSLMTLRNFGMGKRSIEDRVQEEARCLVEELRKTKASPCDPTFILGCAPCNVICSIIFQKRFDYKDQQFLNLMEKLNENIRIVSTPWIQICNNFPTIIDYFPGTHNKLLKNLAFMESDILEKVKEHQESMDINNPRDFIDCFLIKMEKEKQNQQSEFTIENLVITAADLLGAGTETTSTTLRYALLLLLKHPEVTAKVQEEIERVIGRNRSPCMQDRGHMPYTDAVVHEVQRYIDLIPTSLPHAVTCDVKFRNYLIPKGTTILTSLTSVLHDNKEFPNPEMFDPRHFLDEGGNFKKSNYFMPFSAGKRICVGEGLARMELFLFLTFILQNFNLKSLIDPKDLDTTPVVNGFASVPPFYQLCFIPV
Chain of Cytochrome P450 2D6 (Homo sapiens) (P10635 whole entry, looked up): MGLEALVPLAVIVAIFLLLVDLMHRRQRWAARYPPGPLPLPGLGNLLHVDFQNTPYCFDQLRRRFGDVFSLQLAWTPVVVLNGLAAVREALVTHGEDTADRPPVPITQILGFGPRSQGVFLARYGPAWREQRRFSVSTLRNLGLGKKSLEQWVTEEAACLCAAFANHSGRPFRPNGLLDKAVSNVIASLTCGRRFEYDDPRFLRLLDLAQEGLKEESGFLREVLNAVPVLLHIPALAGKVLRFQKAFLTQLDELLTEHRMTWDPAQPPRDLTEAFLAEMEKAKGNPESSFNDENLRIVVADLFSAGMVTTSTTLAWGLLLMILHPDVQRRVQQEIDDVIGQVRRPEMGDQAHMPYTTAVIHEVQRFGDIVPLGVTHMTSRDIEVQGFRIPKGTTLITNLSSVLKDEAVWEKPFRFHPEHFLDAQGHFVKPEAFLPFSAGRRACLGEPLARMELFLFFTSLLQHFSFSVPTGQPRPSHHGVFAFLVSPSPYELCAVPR
Chain of Thyrotropin-releasing hormone receptor (Homo sapiens) (P34981 whole entry, looked up): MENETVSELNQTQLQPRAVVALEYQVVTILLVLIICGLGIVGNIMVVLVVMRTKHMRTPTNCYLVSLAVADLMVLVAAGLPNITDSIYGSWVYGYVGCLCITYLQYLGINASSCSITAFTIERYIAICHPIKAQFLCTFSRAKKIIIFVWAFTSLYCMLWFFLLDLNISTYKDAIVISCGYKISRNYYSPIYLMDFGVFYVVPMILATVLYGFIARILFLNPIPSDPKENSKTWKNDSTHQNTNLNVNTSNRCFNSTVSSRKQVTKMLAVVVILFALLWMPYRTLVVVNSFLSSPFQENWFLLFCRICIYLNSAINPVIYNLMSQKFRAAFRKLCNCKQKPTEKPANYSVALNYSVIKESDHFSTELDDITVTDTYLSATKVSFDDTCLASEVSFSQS
Chain of Cytochrome P450 1A2 (Homo sapiens) (P05177 whole entry, looked up): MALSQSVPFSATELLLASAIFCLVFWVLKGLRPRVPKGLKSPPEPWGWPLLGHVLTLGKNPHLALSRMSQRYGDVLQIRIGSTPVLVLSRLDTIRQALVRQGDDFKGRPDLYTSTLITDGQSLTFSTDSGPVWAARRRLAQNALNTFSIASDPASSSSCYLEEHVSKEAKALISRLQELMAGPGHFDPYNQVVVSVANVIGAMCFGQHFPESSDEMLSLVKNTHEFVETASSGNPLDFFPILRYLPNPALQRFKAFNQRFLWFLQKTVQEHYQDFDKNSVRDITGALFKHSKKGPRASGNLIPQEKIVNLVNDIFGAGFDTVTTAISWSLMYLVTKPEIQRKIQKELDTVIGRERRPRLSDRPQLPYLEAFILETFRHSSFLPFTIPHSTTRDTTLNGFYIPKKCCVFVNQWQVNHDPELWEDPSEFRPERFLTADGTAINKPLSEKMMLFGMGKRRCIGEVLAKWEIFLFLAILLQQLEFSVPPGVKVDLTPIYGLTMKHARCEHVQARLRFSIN
Chain of Cytochrome P450 3A4 (Homo sapiens) (P08684 whole entry, looked up): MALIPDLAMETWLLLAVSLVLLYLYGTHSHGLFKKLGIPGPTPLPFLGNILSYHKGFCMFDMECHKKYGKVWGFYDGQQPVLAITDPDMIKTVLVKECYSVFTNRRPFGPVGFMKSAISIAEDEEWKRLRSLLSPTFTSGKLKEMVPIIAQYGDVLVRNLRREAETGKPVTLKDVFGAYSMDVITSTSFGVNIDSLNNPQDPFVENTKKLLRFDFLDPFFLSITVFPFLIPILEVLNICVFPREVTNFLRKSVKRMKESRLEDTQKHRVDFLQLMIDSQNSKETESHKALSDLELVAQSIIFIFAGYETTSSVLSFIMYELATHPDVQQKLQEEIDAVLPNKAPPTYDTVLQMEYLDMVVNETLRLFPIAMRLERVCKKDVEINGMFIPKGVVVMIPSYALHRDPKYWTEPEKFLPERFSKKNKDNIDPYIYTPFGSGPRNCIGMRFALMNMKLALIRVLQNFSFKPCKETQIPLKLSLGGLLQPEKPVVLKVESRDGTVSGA
Chain of Nuclear receptor subfamily 1 group I member 2 (Rattus norvegicus) (Q9R1A7 whole entry, looked up): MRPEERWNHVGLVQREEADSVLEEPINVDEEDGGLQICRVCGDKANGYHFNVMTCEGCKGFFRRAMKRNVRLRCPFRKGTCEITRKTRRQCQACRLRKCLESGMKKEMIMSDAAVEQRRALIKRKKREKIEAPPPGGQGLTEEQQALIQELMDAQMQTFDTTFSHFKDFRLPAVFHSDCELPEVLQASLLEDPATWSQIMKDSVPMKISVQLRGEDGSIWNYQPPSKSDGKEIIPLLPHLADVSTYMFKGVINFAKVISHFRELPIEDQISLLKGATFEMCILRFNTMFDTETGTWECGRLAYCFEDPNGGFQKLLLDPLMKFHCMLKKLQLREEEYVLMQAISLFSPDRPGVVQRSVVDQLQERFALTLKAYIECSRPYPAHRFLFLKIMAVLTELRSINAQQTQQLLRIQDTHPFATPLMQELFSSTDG

As for `CCCCCCCCCCCC(=O)OC`, the compound was called inactive in [1] and in [5]. Further, the Potency result in [2], in experiment [3], in experiment [4], in experiment [6], in experiment [7] and in experiment [8] was “inactive” each time. Also, the Potency entry in experiment [9], in experiment [10], in experiment [11], in [12] and in [13] was “inactive” throughout.
`Clc1ccccn1`: the outcome in experiment [1] and in experiment [5] was inactive. The Potency entry in experiment [2], in experiment [3], in [4], in experiment [6], in experiment [7] and in [8] was “inactive” throughout. Further, the Potency entry in [9], in [10], in experiment [11], in [12] and in experiment [13] was “inactive” throughout.
In the case of `CSc1ccc(Cl)cc1`, the call in experiment [1] and in experiment [5] was inactive. Further, the Potency result in [2], in [3], in [4], in experiment [6], in [7] and in experiment [8] was “inactive” each time. Besides, the Potency entry in [9], in [10], in experiment [11], in [12] and in [13] was “inactive” each time.
As to `CC(O)CC(C)(C)O` (configuration not stated), the outcome in experiment [1] and in experiment [5] was inactive. The Potency result in experiment [2], in [3], in experiment [4], in [6], in [7] and in [8] was “inactive” each time. Moreover, the Potency entry in [9], in [10], in experiment [11], in experiment [12] and in [13] was “inactive” throughout.
Take `COCCCN`: the compound was classed as inactive in experiment [1] and in experiment [5]. The Potency entry in experiment [2], in [3], in [4], in experiment [6], in experiment [7] and in experiment [8] was “inactive” each time. Further, the Potency entry in experiment [9], in experiment [10], in [11], in experiment [12] and in experiment [13] was “inactive” throughout.
As for `Cc1ccc([N+](=O)[O-])cc1S(=O)(=O)O`, the outcome in experiment [1] and in experiment [5] was inactive. Also, the Potency result in [2], in experiment [3], in experiment [4], in experiment [6], in experiment [7] and in experiment [12] was “inactive” throughout. Further, in experiment [13], the Potency entry is “inactive”. The Potency in experiment [8] was 39.2 µM (active); in experiment [9] it was 35.6 µM (active); in experiment [10], 56.4 µM (active); in [11], “inactive and 63.3 µM (active)”.
On to `CN(C)c1ccc(O)c2c1C[C@H]1C[C@H]3[C@H](N(C)C)C(=O)C(C(N)=O)=C(O)[C@@]3(O)C(=O)C1=C2O`, for which the compound was classed as inactive in [1], in experiment [5] and in experiment [16]. The Potency result in [2], in [3], in experiment [7], in experiment [15], in experiment [8] and in [9] was “inactive” each time. The Potency entry in experiment [10], in experiment [11], in experiment [12] and in experiment [13] was “inactive” each time. The Potency in [4] was 68.6 µM (active) and 29.8 µM (active); in [6] it was 54.5 µM (active) and 29.8 µM (active). The max activation in experiment [14] is -2.35% (inactive).
For `C=C(C)C(=O)OCC(C)C`, the call in [1] and in experiment [5] was inactive. Also, the Potency in experiment [2] was 39.8 µM (active) and inactive; in experiment [3] it was 55.2 µM (active) and inactive; in [4], 12.4 µM (active) and inactive; in experiment [7] it was 17.5 µM (active) and inactive. Also, the Potency result in experiment [6], in experiment [8], in experiment [9], in [10], in experiment [11] and in [12] was “inactive” in each case. In [13], the Potency entry is “inactive”.
